RmlCD inh 1536 = M. tuberculosis RmlC/RmlD coupled enzyme inhibitors, primary screen, biochemical, compound mixtures, 384-well, from 1536-well plates. dTDP-4-dehydrorhamnose reductase (Mycobacterium tuberculosis (strain ATCC 25618 / H37Rv)) …. RmlC+RmlD coupled enzyme assay, percent inhibition; primary screen in compound mixtures. inhibition, % at 3.6 µM. hit rate 0.03% among 160,000. AID 1533, 2009; in the data active means inhibition mostly above about 34%, no sharp cut-off
Target sequence (P9WH09 whole entry, looked up): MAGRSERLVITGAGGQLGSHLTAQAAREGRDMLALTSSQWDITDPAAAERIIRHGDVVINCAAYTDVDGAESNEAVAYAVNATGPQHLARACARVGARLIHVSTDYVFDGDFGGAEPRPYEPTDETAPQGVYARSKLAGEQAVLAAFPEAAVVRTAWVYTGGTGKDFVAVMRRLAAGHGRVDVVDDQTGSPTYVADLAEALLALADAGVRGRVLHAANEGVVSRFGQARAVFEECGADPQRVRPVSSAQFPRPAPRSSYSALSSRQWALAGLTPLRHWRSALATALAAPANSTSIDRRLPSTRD
Target sequence (P9WH11 whole entry, looked up): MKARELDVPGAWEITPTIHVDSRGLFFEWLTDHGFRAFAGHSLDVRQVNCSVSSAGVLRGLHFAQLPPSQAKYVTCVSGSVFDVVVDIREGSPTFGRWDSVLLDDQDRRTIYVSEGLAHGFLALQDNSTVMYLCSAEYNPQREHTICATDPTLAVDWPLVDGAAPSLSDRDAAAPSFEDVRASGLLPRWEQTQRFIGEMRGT
YopH PTP inh = YopH tyrosine phosphatase inhibitors, primary screen, biochemical, fluorescence Ex485/Em525. inhibition, % (concentration not given with the values). hit rate 0.16% among 140,000. AID 898, 2007; in the data active means inhibition above about 50%
* = called active by the depositor; nt = not tested or not shown. Many of the other results were omitted from the sample, so hits are more common in it than they were.

SMILES	RmlCD inh 1536	YopH PTP inh
Cc1ccc(C(=S)N2CCN(Cc3ccccc3)CC2)s1	-2	nt
O=C(C1CCC(CNS(=O)(=O)c2cccc3nsnc23)CC1)N1CCN(c2ccccn2)CC1 (centres undefined)	-11	nt
COc1ccc(C2=Nc3cccc4cccc(c34)N2)cc1	1	-21
CCN(CC)c1ccc(-c2nnc(SCC(=O)Nc3ccccc3C#N)n2-c2ccccc2)cc1	nt	-8
Cc1ccc(C2NC(=S)NC3=C2C(=O)CC(C)(C)C3)cc1 (centres undefined)	8	-31
COc1ccc(S(=O)(=O)N2CCOCC2)cc1NC(=O)c1ccccc1-c1ccc(C(F)(F)F)cc1	-12	-6
[O-]/[N+](=C\c1cccc(Br)c1)c1ccccc1	-6	nt
CC(C)CN(C(=O)COC(=O)c1c(Cl)ccc(Cl)c1Cl)C1CCS(=O)(=O)C1 (centres undefined)	9	nt
NC(=O)C1(N2CCCCC2)CCN(S(=O)(=O)c2cc(Cl)sc2Cl)CC1	0	nt
O=C(NC1(O)C(=O)c2ccccc2C1=O)c1ccccc1	nt	102*
C=CCNC(=S)N/N=C/c1cccc([N+](=O)[O-])c1	1	nt
Cc1ccc(-c2cc(Cc3ccccn3)c(=O)[nH]n2)cc1	-9	nt
N#Cc1c(N2CCCC2)nc(N)c2c(N)nc(N3CCCC3)cc12	nt	101*
Cn1c(-c2ccccc2)cc(=O)c2ccccc21	nt	-4
CSc1ccccc1NC(=O)CSc1nncs1	-11	nt
CCC(=O)Oc1ccc2c(C)c(Cl)c(=O)oc2c1	43*	-32
O=c1c2ccccc2nc(SCc2nc3ccccc3s2)n1CCCO	6	-26
O=c1cc2oc3cc(O)c(O)cc3c(-c3ccccc3O)c-2cc1O	7	nt
Cc1ccc(CN2CCN(Cc3cnc(N4CCOCC4)s3)CC2CCO)o1 (centres undefined)	6	nt
Cc1cc(N2CCN(C)CC2)nc2ccc(NC(=S)N3CCN(c4ccc(Cl)cc4)CC3)cc12	-4	nt
CSc1nsc(/C=C/Nc2ccc(F)cc2)c1C#N	5	nt
O=C1C(=O)N(Cc2ccccc2)C(=O)N1CCN1C(=O)c2ccccc2C1=O	-3	nt
CCOC(=O)Oc1ccc2oc(=O)cc(C)c2c1	-8	67*
COc1cccc(CN2CCNC(=O)C2CC(=O)N(Cc2cnn(C)c2)C(C)C)c1 (centres undefined)	-5	nt
COc1ccc(Oc2c(C)oc3c(CN4CCOCC4)c(O)ccc3c2=O)cc1	5	-12
SMILES	RmlCD inh 1536	YopH PTP inh
Cc1ccc(C(c2sc3nc(C)nn3c2O)N2CCOCC2)cc1 (centres undefined)	-8	64*
O=c1oc2c(-c3ccc([N+](=O)[O-])cc3)cc(O)cc2s1	-5	nt
CCCCn1c(N)c(NCCC(C)C)c(=O)[nH]c1=O	-3	52*
O=C(Cc1ccc(Br)cc1)OCC(=O)N1CCc2ccccc2C1	33	2
Cc1nc2sc(C(c3ccc(F)cc3)N3CCOCC3)c(O)n2n1 (centres undefined)	nt	-21
O=C1C(=O)c2c(C(=O)c3ccccc3)coc2-c2ccccc21	9	75*
COc1ccc(NC2=C(NCCO)C(=O)c3ccccc3C2=O)cc1	1	78*
O=C1C(=O)c2ccc(-c3ccccc3)cc2-c2ccccc21	nt	77*
O=C(C1=C(c2ccccc2)C(=O)c2ccccc2C1=O)c1ccccc1	-9	-30
[O-]/[N+](=C\c1ccc(F)cc1)c1ccccc1	nt	59*
NC(=S)N/N=C/c1ccccc1OCCSc1ccc(Cl)cc1	33	-12
CCOC(=O)/C(N=Nc1ccc(F)cc1)=C(/O)c1ccc([N+](=O)[O-])cc1	10	62*
CC(=O)N(C1=C(N2CCOCC2)C(=O)c2ccccc2C1=O)c1ccc(C(=O)O)cc1	-3	nt
COc1ccc(-n2nc3ccccc3n2)cc1	0	50*
CC(C)(C)NC(=O)COC(=O)CCC(=O)c1cccs1	-44	nt
CCOC(=O)/C(C)=N/NC(=O)c1ccc([N+](=O)[O-])cc1	13	nt
CN(C(=O)COc1ccc(C(C)(C)C)cc1)C1CCS(=O)(=O)C1 (centres undefined)	-10	54*
CCOc1cc(C(=S)N2CCOCC2)ccc1OC	nt	12
CCn1c(CSc2ncccn2)nnc1SCC(=O)N1CCCCC1	6	nt
CC[N+]1(CC)CC2=Cc3c(ccc4ccccc34)C(C)C2C1 (centres undefined)	14	nt
COc1ccccc1NC(=O)Cc1noc(CSc2n[nH]c(N)n2)n1	-4	nt
CN(C)c1ccc(-c2noc(C3CCN(S(=O)(=O)c4cccc(Cl)c4)CC3)n2)cc1	-10	-32
O=[N+]([O-])c1ccc(-c2csc3[n+]2CCS3)cc1	nt	51*
COC1=C(N)C(=O)c2nc(-c3nc(C(=O)O)c(C)c(-c4ccc(OC)c(OC)c4O)c3N)ccc2C1=O	nt	101*
O=c1cc(CN2CCN(c3ccccc3F)CC2)c2cc(O)c(-c3ccccc3)cc2o1	nt	61*
SMILES	RmlCD inh 1536	YopH PTP inh
CCOc1ccc(NC(=S)Nc2ccc3nsnc3c2)cc1	-10	84*
Nc1ccc2c(c1)C(=O)C(=O)c1ccccc1-2	2	101*
COC1=C(c2ccccc2)C(=O)c2ccccc2C1=O	nt	49
COCCCn1c(=O)/c(=C\c2ccc(OC(F)F)c(OC)c2)s/c1=C(/C#N)C(=O)NCCOC	66*	nt
COc1ccccc1NC(=O)Cn1nnc(-c2ccccc2NC(=O)c2cnccn2)n1	-7	nt
COc1ccc(N2CCN(Cc3cc(=O)oc4cc(-c5ccccc5)c(O)cc34)CC2)cc1	nt	0
COc1ccc2c(c1)CCc1c(C(=O)N3CCCCCC3)noc1-2	46	-39
CC(C)c1ccc(OCC(=O)NC2=NCCS2)cc1	21	nt
CN1c2ccccc2N(C)C1(C)c1ccccc1	9	85*
Cn1nc(-c2ccc(Cl)cc2)nc2c(=O)n(C)c(=O)nc1-2	nt	101*
COc1ccc(NCc2ccc([N+](=O)[O-])s2)cc1	-9	48
Nc1ccc2c(c1)Cc1ccccc1-2	5	-23
Cn1nc(-c2ccccc2)c(CN2CCN(c3ncccn3)CC2)c1Cl	-12	nt
COc1ccc(OC)c(-c2csc(NC(=O)CSc3ccc([N+](=O)[O-])cc3)n2)c1	nt	-17
O=c1[nH]c(Nc2ccccc2)cc2ccccc12	-5	101*
O=C(O)c1ccccc1SCC(=O)N1c2ccccc2Sc2ccccc21	-16	60*
O=C(NC1(O)C(=O)c2ccccc2C1=O)c1c(Cl)cccc1Cl	-3	nt
CCCCn1c(N)c(Sc2ccccc2)c(=O)[nH]c1=O	11	-31
O=C(O)c1ccc(NC2=C(N3CCOCC3)C(=O)c3ccccc3C2=O)cc1	-11	76*
Cc1oc2c(CN3CCOCC3)c(O)ccc2c(=O)c1-c1ccccc1	66*	-48
CCCCOC(=O)N/N=C/C=C/c1ccccc1	-10	-3
CCc1ccc(OCC(=O)N(C)C2CCS(=O)(=O)C2)cc1 (centres undefined)	nt	-26
CCOCCCNC(=O)CN(c1cc([N+](=O)[O-])ccc1OC)S(C)(=O)=O	1	nt
COc1cc(/C=C2\SC(=Nc3ccc(N4CCOCC4)cc3)N(C)C2=O)ccc1OC(C)C(=O)O (centres undefined)	-17	-20
CCOc1ccc(NC(=O)Nc2ccc3nsnc3c2)cc1	5	nt
S=c1[nH]nc(-c2ccccc2)n1/N=C/C=C/c1ccco1	9	51*

Assay outcomes: PubChem BioAssay, several laboratories
